Laboratory results reported in PubChem BioAssay (NCI).
Compounds without any hit were thinned out: in the full panel of roughly 79,000, 15% have a hit. Calls of active or inactive are those of the source. Cut-off read from the data, not from the text of the source: active = growth inhibition above about 70%; inactive = the rest.

Test: NCI Yeast Anticancer Drug Screen. Data for the rad14 strain (AID 159);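 note: 0% = growth of vehicle-treated control cultures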
Conditions: S. cerevisiae rad14 strain growth inhibition, hits give high values
Method: Growth inhibition of yeast strains with defined genetic alterations is measured as a screen for potential anti-cancer activity. Selected strains with alterations in DNA damage repair or cell cycle control were exposed to compounds and growth inhibition was measured relative to vehicle treated controls. The strain used in this assay is rad14

Measured: growth inhibition

O=C(/C=C\c1ccc([N+](=O)[O-])o1)Nc1ccc(Cl)cc1
inactive: at 1.2 µM 21%
active: at 3.7 µM 70% | at 11.0 µM 91% | at 33.0 µM 94% | at 100.0 µM 96%

COC(=O)c1cccc(C)c1C(=O)c1c(C)cc(C)cc1C
inactive: at 1.2 µM 0% | at 3.7 µM 0% | at 11.0 µM 5% | at 33.0 µM 20% | at 100.0 µM 47%

O=[N+]([O-])c1c(/C=N/Nc2ccccc2)oc(-c2ccc3c(c2)OCO3)c1-c1ccc2c(c1)OCO2
active: at 100.0 µM 91%
inactive: at 1.2 µM 0% | at 3.7 µM -2% | at 11.0 µM 2% | at 33.0 µM 20%

Cc1cc(OCc2ccccc2)ccc1[N+](=O)[O-]
inactive: at 1.2 µM -15% | at 3.7 µM 1% | at 11.0 µM 11% | at 33.0 µM 39% | at 100.0 µM 63%

CCN(CC)CCNC(=O)c1nn(-c2ccc(Cl)cc2)c2c1CCc1cc(OC)ccc1-2
active: at 100.0 µM 92%
inactive: at 1.2 µM -1% | at 3.7 µM 2% | at 11.0 µM 10% | at 33.0 µM 24%

NC(N)=NCCCS(=O)(=O)Nc1ccc(Nc2c3ccccc3nc3cc([N+](=O)[O-])ccc23)cc1
active: at 100.0 µM 81%
inactive: at 1.2 µM -10% | at 3.7 µM -1% | at 11.0 µM -1% | at 33.0 µM 31%

CN(C)c1ccc(/C=C/c2ccnc3ccccc23)cc1N
inactive: at 1.2 µM -7% | at 3.7 µM -7% | at 11.0 µM -8% | at 33.0 µM 3% | at 100.0 µM 17%

O=c1[nH]c2ccccc2c2nc3ccccc3n12
inactive: at 1.2 µM -39% | at 3.7 µM -43% | at 11.0 µM -50% | at 33.0 µM 7% | at 100.0 µM -8%
